In the OligoGym collection:

Biological target: RBFOX1
Experiment: pooled miR-30 sensor sort-seq; sequence = guide strand
Conditions: shRNA
Note: reference of the scale not given here.

Sequence | sensor-assay potency score (higher = more potent)
TTGACCAAACATTTGTCTGAGG | -0.662
TTGTCTGAGGTCCGGATCCCGG | -1.44
TTATTTGTCATTACACGTGCTG | 0.199
TATTTGTCATTACACGTGCTGT | -1.1
TTTAATATCCAACTGATCTTAC | -0.633
TACACATGAGGACTTAACCTAT | -0.971
TTTTATTTGTCATTACACGTGC | 0.123
TTCTAGAACTTAACAACTCCAC | -0.286

Biological target: RBM12B
Experiment: as above
Conditions: shRNA

Sequence | sensor-assay potency score (higher = more potent)
TTAAGTGAACATAAAATCCAAG | -0.9
TTATACTGTATCGAAACTGAAT | -1.19
TAGATCTTTAATAGCAGCCATA | -1.64
TATCTCTCTCTAGTGACCCTGA | 0.0397
TATGACATTTAAGACCTCCTGA | 0.971
ATTTTTGTGAAACATGTCCGGG | -0.845
TAATAGGAGTTACTCTACCTGA | -0.42
TAATTGAAGAGCCATATCCAGA | -1.22
TTTTTGTGAAACATGTCCGGGC | 0.0214
TAGTCTTCTGCATTTCTGCCTT | -0.412
TAAGTCTTGAAGATTACCGATG | -1.18
TAAGTCTTAATAACACCTCTGT | 0.203

Biological target: RBM15B
Experiment: as above
Conditions: shRNA

Sequence | sensor-assay potency score (higher = more potent)
TGTGACACAAACATGACGCTGG | 0.96
TTGCTGAGGGAGTTGCTGCTGG | -0.717
TATAGGCAAAGCTATCTCCTTT | -0.598
TTGTGACACAAACATGACGCTG | -1.03
TTTTTCAACACCAGAAGCCCAT | 0.0926
TTTGACGTGATCAATGGTCCGA | 0.695
TAAGAGGACCGCATAGCCGTTG | -0.808
TCGTGTGACCTCGTCAAGCTTG | -1.02
TTGACGTGATCAATGGTCCGAA | 0.476
TTTTGTGACACAAACATGACGC | 0.652
TTTAAAATAACTGCTTTTGTGA | -0.54

Biological target: RBM28
Experiment: as above
Conditions: shRNA

Sequence | sensor-assay potency score (higher = more potent)
TTTTCCTAGATACCTGCTCGGA | -0.748
TTCTTCACCTTCGTCGTCTGAA | -0.116
TCCACTAGTAGCACTCAGCAGC | -1.24
TTTTGAACTGAACAAAACCAAA | -1.7
TTGTCATCTACAGCCTTTGGGA | -0.978
TTTCTTGGCAACAGTCACGTTG | -0.362
TTGAGGTCTCGCATCACTCTAC | -0.147
TTGAAAAAGTGACATAGCCAAA | -1.59
TTTTGTTTGAGACTTGCACAGC | -0.43
